From PubChem BioAssay AID2521 (Sanford-Burnham Center for Chemical Genomics, 2010)
In all, about 330,000 compounds went through this assay and about 1,100 (0.33%) were called active.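 How the source made its calls: active means inhibition above about 40% at 20 µM (limit read from the data); inactive means the rest.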 Shown is part of a subset that was picked to be rich in actives.

biological target: Apelin receptor (Homo sapiens) (UniProt P35414); assay: antagonists of human apelin receptor APJ, primary screen, CHO-K1 cells, beta-arrestin complementation, luminescence (AID 2521); details: at 20 µM, active compounds read high;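 further: cells challenged with 10 nM apelin-13 agonist together with compound; plate controls were apelin-13 plus DMSO wells for no effect and DMSO wells lacking apelin-13 for full effect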
Sequence (P35414 whole entry, looked up): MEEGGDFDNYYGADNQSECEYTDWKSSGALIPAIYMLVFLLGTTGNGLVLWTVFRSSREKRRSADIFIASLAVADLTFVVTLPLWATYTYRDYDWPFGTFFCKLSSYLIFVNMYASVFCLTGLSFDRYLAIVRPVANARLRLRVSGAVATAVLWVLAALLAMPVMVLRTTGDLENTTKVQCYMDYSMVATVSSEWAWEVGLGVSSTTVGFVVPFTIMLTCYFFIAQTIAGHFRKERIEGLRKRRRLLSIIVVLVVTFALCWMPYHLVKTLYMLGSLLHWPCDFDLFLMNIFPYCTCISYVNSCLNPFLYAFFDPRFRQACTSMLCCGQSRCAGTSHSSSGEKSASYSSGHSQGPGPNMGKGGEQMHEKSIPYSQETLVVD

Structure (SMILES)	inhibition
CC(C)c1ccc(NS(=O)(=O)c2cn(C)c(=O)n(C)c2=O)cc1	7.41% (inactive)
COc1ccc(CCNC(=O)C2CCCN(S(=O)(=O)c3ccc(OC)cc3)C2)cc1 (configuration not stated)	12.2% (inactive)
O=C1C=C(c2ccccc2)CCC1	14.7% (inactive)
CS(=O)(=O)N1CCc2cc(C(=O)Nc3ccccc3)ccc21	6.74% (inactive)
O=[N+]([O-])c1ccc(N(CCO)Cc2ccccc2)c([N+](=O)[O-])c1	-2.49% (inactive)
Cc1ccc(OCCCC(=O)Nc2ccc(N3CCOCC3)cc2)cc1	11.8% (inactive)
CC(C)C(=O)N1CCC2(CC1)Oc1ccc(F)cc1C(=O)C21CC(c2ccccc2)=NO1 (configuration not stated)	-0.0582% (inactive)
CN1C=CC=C/C1=C1\SC(=S)N(Cc2ccccc2)C1=O	3.59% (inactive)
S=C(NNC(=S)NC1CC2CCC1C2)NC1CC2C=CC1C2 (configuration not stated)	40.2% (active)
O=[N+]([O-])C(=c1ccc2c(c1)N1C3=C(CCCC3)CC3CCCCC31N=2)[N+](=O)[O-] (configuration not stated)	-3.42% (inactive)
COCCCNc1nc2ccccc2nc1NS(=O)(=O)c1ccc(F)cc1	8.77% (inactive)
CC(Oc1ccc(F)cc1)C(=O)Nc1cc(S(=O)(=O)N2CCOCC2)ccc1N1CCN(C)CC1 (configuration not stated)	11.7% (inactive)
O=C(CN1CCN(c2ccc(Cl)cc2)CC1)c1ccccc1	-15.1% (inactive)
CCOC(=O)CN1C(=O)C(=O)c2cc(C)ccc21	-0.658% (inactive)
CC(CN1CCOCC1)OC(=O)c1ccc(C(C)(C)C)cc1 (configuration not stated)	77% (active)
CCNC(=S)N(CCN(CC)CC)Cc1cc2cc3c(cc2[nH]c1=O)OCO3	12.3% (inactive)
Cc1ccc(CC(=O)Nc2cccc(C#N)c2)cc1	7.58% (inactive)
O=C(C1CC(=O)N(c2ccc(Br)cc2)C1)N1CCCC1 (configuration not stated)	-9.51% (inactive)
CN(CC(=O)NCc1cccnc1)S(=O)(=O)c1cc(Cl)ccc1Cl	-3.77% (inactive)
COCCn1c(SCC(=O)Nc2ccccc2F)nc2c(c1=O)SCC2	10.3% (inactive)
Cc1cc(/C=N/NC(=O)CC2(C)OCCO2)c(C)n1-c1ccc(Cl)c(Cl)c1	-22.8% (inactive)
Cc1cc(C)n(-c2nc(O)cc(=O)[nH]2)n1	9% (inactive)

Structure (SMILES)	inhibition
COC(=O)c1sccc1NC(=S)Nc1ccc(C)cc1	-10.8% (inactive)
O=[N+]([O-])c1c(NCCO)cc(Sc2nc3ccccc3s2)c2nonc12	95.4% (active)
O=C(COC(=O)CCc1nc2ccccc2c(=O)[nH]1)Nc1ccc(N2CCOCC2)cc1	5.92% (inactive)
CCCNc1ncnc2sc(C)c(C)c12	19.7% (inactive)
CC(=O)Nc1ccc(NC(=O)c2sc3nc4c(c(-c5ccc(C)cc5)c3c2N)CCC4)cc1	41.5% (active)
Cn1cnc2c1c(=O)n(Cc1c(Cl)cccc1Cl)c(=O)n2C	-5.54% (inactive)
COc1ccc(CCNC(=S)NC(=O)/C=C/c2ccc(C)cc2)cc1OC	-38% (inactive)
CCNS(=O)(=O)c1ccc(NC(=O)c2cncc(Br)c2)cc1	3.77% (inactive)
Cc1cccc(NC(=S)Nc2ccc(Cl)c(Cl)c2)c1	9.23% (inactive)
CCCc1nc2oc3c(OCC)ncnc3c2c2c1COC(C)(C)C2	1.23% (inactive)
Cc1cc(C(F)F)n2nc(C(=O)Nc3ccc(S(=O)(=O)NC45CC6CC(CC(C6)C4)C5)cc3)nc2n1	10.3% (inactive)
O=C(NNC(=S)NC1CC2CCC1C2)c1ccc(Cl)cc1 (configuration not stated)	-4.76% (inactive)
COc1ccc(O)c(/C=N/N=C/c2cccc([N+](=O)[O-])c2)c1	15.6% (inactive)
Cc1cccc(-n2c(O)c(C=Nc3ccccc3N)c(=O)[nH]c2=O)c1	55.5% (active)
COc1ccccc1OC(C)C(=O)Nc1ccc(S(=O)(=O)Nc2nccs2)cc1 (configuration not stated)	5.98% (inactive)
CSc1cc(C)n(-c2ccccc2C)c(=S)c1C(C)=O	7.52% (inactive)
COc1ccc(NC(C)=O)cc1NC(=O)CN1CCN(C2c3ccccc3-c3ccccc32)CC1	-6.9% (inactive)
CN(CC(=O)Nc1ccc(F)c(F)c1F)C(=O)C1CC(=O)N(C2CCCC2)C1 (configuration not stated)	19.9% (inactive)
CSCCC(NC(=O)COc1ccccc1)C(=O)OCCOc1ccc(F)cc1 (configuration not stated)	4.85% (inactive)
O=C1Nc2ccc(Br)cc2/C1=N/N=C/C1=C(N2CCOCC2)C(=C\c2ccccc2)/CC1	46.4% (active)
COc1cccc(NC(=O)C(=O)c2cn(CC(=O)N3CCOCC3)c3ccccc23)c1	-7% (inactive)
Oc1ccc(N=Nc2nccs2)c(O)c1	47.6% (active)

Structure (SMILES)	inhibition
CCC(=O)c1ccc(OC(=O)/C=C/c2cc(OC)c(OC)c(OC)c2)cc1	20.9% (inactive)
COC(=O)c1ccc(NCC(=O)N2CCCCCC2)cc1	-5.46% (inactive)
COc1ccc(N2CC(NS(=O)(=O)c3ccc4ccccc4c3)CC2=O)cc1 (configuration not stated)	1.28% (inactive)
O=S(=O)(c1ccc(NC(=S)NN=C(C2CC2)C2CC2)cc1)N1CCOCC1	-24.4% (inactive)
Cc1nonc1OCCn1nnnc1N	-11.5% (inactive)
O=C(/C=C/c1cccs1)NCc1cccnc1	-1.62% (inactive)
CC(OC(=O)CN1C(=O)c2ccccc2C1=O)C(=O)c1ccccc1 (configuration not stated)	23% (inactive)
N#CCCN(CCC#N)c1nnc(-c2ccccc2)s1	1.67% (inactive)
CC(=O)C1=C(O)C(=O)N(c2ccc(Br)cc2)C1c1ccc([N+](=O)[O-])cc1 (configuration not stated)	18.2% (inactive)
COC(=O)c1ccc(NCC(=O)c2ccccc2)cc1	72.4% (active)
CC(C)NC(=O)C(c1ccc(F)cc1)N(C(=O)CCC(=O)Nc1ccccn1)c1ccccc1F (configuration not stated)	21.5% (inactive)
O=C(CSc1cccc2cccnc12)N/N=C/c1cccnc1	41.8% (active)
CCC(C)NC(=O)N[C@@H](CCSC)C(=O)O (some centres not stated)	3.5% (inactive)
NS(=O)(=O)c1ccc(CCNS(=O)(=O)c2cccc3cccnc23)cc1	-8.92% (inactive)
O=c1ccc2c(-c3ccccc3S(=O)(=O)O)c3ccc(O)c(O)c3oc-2c1O	49.3% (active)
Cc1ccc(SC(C)C(=O)NCc2ccc(F)cc2)cc1 (configuration not stated)	16.8% (inactive)
CN1CCN(/N=C2/C(=O)Nc3ccc([N+](=O)[O-])cc32)CC1	2.6% (inactive)
CCCc1nc2c(C)cc(-c3nc4ccccc4n3C)cc2n1Cc1ccc(-c2ccccc2C(=O)O)cc1	9.96% (inactive)
O=C1Nc2ccc([N+](=O)[O-])cc2C1=Nc1cccc(CO)c1	66% (active)
O=C(c1cccc(-n2cccc2)c1)N1CCN(S(=O)(=O)c2ccc(F)cc2)CC1	-9.43% (inactive)
O=[N+]([O-])c1cc(Cl)cc(/C=N/NC(=S)Nc2cc(S(=O)(=O)N3CCOCC3)ccc2Cl)c1O	42.1% (active)
COc1cc(/C=C(\C#N)c2nc3c(s2)CC(C)CC3)ccc1O (configuration not stated)	40.9% (active)

Structure (SMILES)	inhibition
CC(C)(C)c1cc(C(=O)NN)n(Cc2ccc(Cl)cc2Cl)n1	-15% (inactive)
COc1cc(Nc2nc3ccc(Cl)cc3n3cnnc23)cc(OC)c1OC	-3.66% (inactive)
CCN(CC(=O)Nc1ccc(OC)cc1)C(=O)CSCc1ccc(C)cc1	12.9% (inactive)
COc1ccc(/C(C)=N\NC(=O)c2ccc(-c3ccccc3)cc2)c(F)c1	8.03% (inactive)
Cn1cc[n+](C)c1COc1ccc(C=O)cc1	-7.79% (inactive)
O=C(NNc1cc(Cl)ccc1Cl)c1cccnc1Cl	-13.7% (inactive)
COc1cccc(NC(C)=[N+](C)CCNS(=O)(=O)c2ccc(Cl)cc2)c1	13.5% (inactive)
CC(C)OC(=O)CN1C(=O)C(=O)c2ccccc21	103% (active)
Cc1ccc(N2CCN(S(=O)(=O)c3ccc(F)cc3)CC2)c(C)c1	17.5% (inactive)
CC(=O)c1ccc(S(=O)(=O)N(C)CCCC(=O)N(C)Cc2ccccc2F)cc1	-6.03% (inactive)
Cc1cc(C=O)c(C)n1-c1ccc(NC2CCCCC2)c([N+](=O)[O-])c1	11.5% (inactive)
CC(CN1CCOCC1)OC(=O)c1ccc(Cl)cc1Cl (configuration not stated)	-5.38% (inactive)
COC(=O)Cc1ccc(OC(=O)C2CCN(S(=O)(=O)c3ccc(OC)c(OC)c3)CC2)cc1	11.3% (inactive)
CC(C)C(=O)N1CC(=O)Nc2ccc(F)cc2C1c1ccc(F)cc1 (configuration not stated)	5.88% (inactive)
CC(C)(C)C(=O)OCc1nc(-c2ccc(O)c(O)c2)cs1	-5.74% (inactive)
Cc1cccc(N(C(=O)c2ccc(CN3CCOCC3)o2)C(C(=O)NC2CCCCC2)c2ccc(F)cc2)c1 (configuration not stated)	0.911% (inactive)
C=CCn1c(C(C)NC(=O)CC)nc2ccccc21 (configuration not stated)	8.11% (inactive)
CC(C)(C)c1ccc(NC(=O)COC(=O)CCc2nc3ccccc3c(=O)[nH]2)cc1	9.52% (inactive)
CCOC(=O)C(CCOc1cccc(CC)c1)C(=O)OCC	0.162% (inactive)
c1ccc(Cc2nn3c(Cn4cnc5ccccc54)nnc3s2)cc1	7.67% (inactive)
O=C(Nc1cc(=O)[nH]c2ncnn12)c1ccccc1Cl	2.3% (inactive)
